Article PMC10668032, “Altered binding affinity of SIX1-Q177R correlates with enhanced WNT5A and WNT pathway effector expression in Wilms tumor”
Over roughly 33,000 sequences, “e-score” has its median near -0.053; the highest 2% begin near 0.38. Only a selection was taken, and the highest values are over-represented in it overall.

target: T1, SIX1 homeodomain (reference allele) (human, UniProt Q15475 108-198); assay: universal protein binding microarray; Universal all-10-mer PBM (8x60K, AMADID 030236), 300 nM GST-tagged protein, Alexa Fluor 488 anti-GST; buffer, salt, pH and temperature not stated (as in Berger); high values mean tight binding; settings: protein: ivt; tags: N-terminal GST; dsDNA, one strand shown
T1 sequence: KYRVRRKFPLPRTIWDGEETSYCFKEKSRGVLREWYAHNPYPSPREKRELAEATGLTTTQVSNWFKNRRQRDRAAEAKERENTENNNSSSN
How it was run: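 Binding of GST-tagged homeodomains is given as 8-mer E-scores from the Universal PBM Analysis Suite. The proteins were produced by in vitro transcription/translation, quantified by anti-GST western blot against a recombinant GST standard curve, and applied in duplicate at 300 nM final concentration to universal 'all 10-mer' protein binding microarrays (8×60K format).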

Sequence	binding signal [E-score]
AGTACACC	0.209 ± 0.0287
CATTGATA	0.391 ± 0.0167
AAGATCCC	0.243 ± 0.0194
AGATCTCC	0.184 ± 0.0698
ACCGACAC	0.2857 ± 0.000453
TGATCCAA	0.324 ± 0.0147
GAGATCCC	0.378 ± 0.0279
AGATGATC	0.38 ± 0.0348
GGTTATAC	0.261 ± 0.0421
GATTATAA	0.165 ± 0.0198
ATCTCGGC	0.164 ± 0.0197
ATATATTG	0.238 ± 0.0753
AAGGATAC	0.405 ± 0.0292
ATCCCGAT	0.378 ± 0.0289
ATCGACAC	0.306 ± 0.0819
GTTCGATA	0.324 ± 0.0131
ATGGATAA	0.212 ± 0.00686
ATACCGCA	0.4061 ± 0.00272
AATACCTG	0.178 ± 0.0145
ATAGCCGG	0.22519 ± 0.00017
GTGCGATA	0.36 ± 0.0111
GATCCGTA	0.383 ± 0.00781
ATATGGGG	0.4 ± 0.0352
GAGTAATA	0.204 ± 0.00279
AATACGGT	0.231 ± 0.00828

Sequence	binding signal [E-score]
AAGGATAG	0.195 ± 0.0349
GGGAGATA	0.3342 ± 0.000849
CGAGACGA	0.156 ± 0.029
GAGATATA	0.359 ± 0.0685
CTGGGATC	0.297 ± 0.0767
CATATCTA	0.322 ± 0.0223
GCGATCGC	0.378 ± 0.0183
CTATCCTC	0.282 ± 0.0379
GCGATAGC	0.165 ± 0.0972
GTCTAGTA	0.158 ± 0.0279
CCGATCGG	0.319 ± 0.0282
ATCTACTC	0.297 ± 0.0368
ACGATCCC	0.337 ± 0.0613
ATCGATCA	0.17 ± 0.0323
GCCGGATA	0.409 ± 0.0137
AATGAGCC	0.158 ± 0.0559
ATCAATTA	0.229 ± 0.0261
ATCGCATA	0.287 ± 0.0238
ATACTTTA	0.261 ± 0.0614
GAGTTATC	0.248 ± 0.0177
CACTGATC	0.284 ± 0.00727
GCGATCGA	0.199 ± 0.0473
GGTATAGA	0.3008 ± 0.001
GACACCTC	0.3967 ± 0.00186
CATGTATC	0.403 ± 0.00743

Sequence	binding signal [E-score]
ATAATATG	0.27 ± 0.0724
CTGGTATC	0.45 ± 0.00737
GATAATAC	0.406 ± 0.0398
ATCCGGGA	0.295 ± 0.0471
ATGATCAG	0.229 ± 0.031
CGCAGATC	0.214 ± 0.00241
AATACCAG	0.306 ± 0.0188
CTGAGCCC	0.161 ± 0.049
CAATATAC	0.197 ± 0.0146
GATCGCAC	0.253 ± 0.0507
AGGACACC	0.366 ± 0.0116
CCTATCCA	0.232 ± 0.0293
ACACCGAC	0.256 ± 0.0314
ATTGATAG	0.288 ± 0.0226
GATACAAA	0.252 ± 0.0232
GTATCTGA	0.355 ± 0.00568
GATCTCCA	0.239 ± 0.0181
AATAACAC	0.151 ± 0.0395
GATAGCAA	0.202 ± 0.0434
TACTCGCA	0.154 ± 0.0249
GTATATCA	0.429 ± 0.0166
CTGGATAC	0.387 ± 0.0256
ATATAGAG	0.202 ± 0.0348
TATCGGAA	0.368 ± 0.0234
AGGGCGAT	0.284 ± 0.0121

Sequence	binding signal [E-score]
GATCATCC	0.41 ± 0.0124
AAGGATCA	0.383 ± 0.00738
CGCTGATC	0.279 ± 0.0361
GGTGTAAA	0.198 ± 0.028
CAATGATA	0.418 ± 0.0312
GTGATCCA	0.377 ± 0.0369
ATAGCATA	0.218 ± 0.00716
CCATCCGA	0.218 ± 0.0511
CCGCCATA	0.209 ± 0.0131
ACCGCGCG	0.175 ± 0.0242
CGATCGGA	0.24 ± 0.0149
CGGATTAA	0.351 ± 0.0739
ATCAATAA	0.182 ± 0.0114
AAGATACT	0.295 ± 0.0825
AGCTGATA	0.357 ± 0.0301
GCAGATCA	0.369 ± 0.0161
CCGATATC	0.457 ± 0.0156
CTACACCC	0.263 ± 0.044
GTCTGGTA	0.151 ± 0.048
AGTCATAT	0.257 ± 0.0554
CATGTATA	0.223 ± 0.0131
TACGTGGA	0.195 ± 0.113
ATCTCAGG	0.164 ± 0.0156
AAGTATAC	0.338 ± 0.0623
GATCGTAC	0.274 ± 0.0438

Sequence	binding signal [E-score]
AGATCGGC	0.216 ± 0.0174
CCAGGGTA	0.221 ± 0.0174
CGGATTCC	0.247 ± 0.00447
TATATCGA	0.387 ± 0.0436
ATCTGAGA	0.292 ± 0.0452
ATCAGGCG	0.25 ± 0.0206
CAGATCCG	0.322 ± 0.0638
ATAAGGTA	0.247 ± 0.0353
TCGCGACA	0.193 ± 0.0437
TCGGATAA	0.336 ± 0.0635
ATCAGATC	0.394 ± 0.0295
CCGGATTC	0.249 ± 0.0385
GAGATATC	0.442 ± 0.0368
GAGTAGAC	0.214 ± 0.0128
ATCATGCA	0.225 ± 0.0116
CGCCGATC	0.258 ± 0.0126
AACGGGAT	0.243 ± 0.0163
ATACCATG	0.362 ± 0.0283
AAACCGAT	0.184 ± 0.013
CGTATCCA	0.403 ± 0.0252
CTCCTATC	0.2712 ± 0.00126
CACGGATA	0.397 ± 0.0101
ATCCGAAT	0.313 ± 0.0137
ATAGGGCG	0.158 ± 0.0277
ATCTAGGG	0.187 ± 0.0244

Sequence	binding signal [E-score]
ATCATGAT	0.3975 ± 0.000976
ATGCACTA	0.159 ± 0.065
GCGGTGTA	0.336 ± 0.0311
GGATACAA	0.354 ± 0.037
GAGGAATA	0.21 ± 0.0309
CATACCCG	0.259 ± 0.0615
ATCACGGA	0.288 ± 0.0444
ATCCCCAC	0.347 ± 0.0302
ATACCTAG	0.392 ± 0.0316
CCATGAGA	0.242 ± 0.0275
CATATGCC	0.162 ± 0.0394
ATATCTCA	0.391 ± 0.0526
AAGGGATA	0.37 ± 0.0084
CTGATCTC	0.312 ± 0.016
GATAGTCA	0.189 ± 0.0298
ATCCATGA	0.273 ± 0.0349
ATCTATTC	0.24 ± 0.00333
ATGGTCTC	0.153 ± 0.0473
ATATAACG	0.2329 ± 0.00214
ATACCAGA	0.299 ± 0.0031
ATACGATA	0.419 ± 0.0297
ATCGGGCC	0.188 ± 0.0382
GTATTGTA	0.272 ± 0.0188
ATACCCGC	0.3787 ± 0.00251
ACAGTGGT	0.155 ± 0.0272

Sequence	binding signal [E-score]
GTGTAGTA	0.185 ± 0.0109
AGATCATG	0.295 ± 0.0208
ACCTATAT	0.195 ± 0.0849
ATCCCCGA	0.368 ± 0.0273
AGGTATTG	0.29 ± 0.0429
CAATGACA	0.198 ± 0.0712
GGCGGATA	0.403 ± 0.0134
AATCCCGA	0.223 ± 0.0516
ATCTACAG	0.152 ± 0.023
CGGATCGA	0.34 ± 0.0821
TCCATCAA	0.168 ± 0.0474
GTGTGATA	0.411 ± 0.0318
TATCCTGA	0.382 ± 0.0186
GTATCCCA	0.388 ± 0.0324
GGATGGTA	0.214 ± 0.0386
ATCCGATC	0.43 ± 0.0245
ATCATCAC	0.228 ± 0.00571
GACGTCTC	0.163 ± 0.0364
ATACCACC	0.403 ± 0.00615
ATTATCAG	0.168 ± 0.0386
CGAAGATC	0.202 ± 0.00878
ACACCCAG	0.278 ± 0.0263
GATCCTAA	0.262 ± 0.00612
AATACCGA	0.321 ± 0.0139
ACGGATCT	0.324 ± 0.0553
